This is a sample that favours compounds with a hit; in the whole collection about 4.6% have one here.
tim10-1 inh: tim10-1 yeast growth inhibition. S. cerevisiae tim10-1 ts strain growth, BacTiter-Glo, 24 h. inhibition, % at 20 µM. actives 2.2% (n = 330,000);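 active means inhibition of at least 40%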;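 further: mutant grown at 25 °C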
NALP3 yeast inh: blocks the NALP3 inflammasome reconstituted in yeast; Yeast reconstituted NLRP3/ASC/caspase-1, beta-gal luminescence, 24 h; inhibition, % at 10 µM; actives 0.39% (n = 330,000); AID 2825;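 active means inhibition of 50% or more; inactive means inhibition below 50%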
PfHsp90 yeast 2: reduces growth (ATP signal) of yeast expressing P. falciparum Hsp90. S. cerevisiae expressing PfHsp90, BacTiter-Glo ATP, 48 h; yeast lacking PDR1 and PDR3 efflux regulators. inhibition, % at 9.4 µM. actives 0.32% (n = 310,000). AID 504621;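 active means every replicate shows inhibition above about 80%, whatever the replicate mean, limit read from the data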
tim23-1 inh: growth inhibitors of tim23-1 mutant yeast | actives 1.3% (n = 330,000) | AID 463212 | S. cerevisiae tim23-1 growth, BacTiter-Glo luminescence, 24 h | inhibition, % at 20 µM;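 active means growth inhibition of the mutant yeast at or above 50%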;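 further: temperature-sensitive mutant grown at 25 °C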
TIM10 inh: inhibits growth of TIM10 yeast strain; actives 1.4% (n = 330,000); AID 463195; S. cerevisiae TIM10 strain growth, BacTiter-Glo luminescence, 24 h; inhibition, % at 10 µM;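 active means inhibition of 40% or more at the single tested concentration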;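 further: wild-type TIM10 isogenic control strain grown at permissive 25 °C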
SKKanGAS inh: inhibitors of SKKanGAS S. pyogenes growth in kanamycin (SK-promoter or general growth effect); BacTiter-Glo, 6 h; inhibition, % at 7.5 µM; actives 1.3% (n = 300,000);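 active means mean replicate score, as percent of positive control median, at least 50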;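 further: strain carries kanamycin resistance gene driven by streptokinase promoter and grows in 40 µg/ml kanamycin; loss of luminescence reflects streptokinase promoter inhibition or plain growth inhibition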
tim23-1 confirm: tim23-1 yeast growth inhibition, confirmed; AID 463218; actives 83% (n = 4,400); inhibition, % at 20 µM; S. cerevisiae tim23-1 growth, BacTiter-Glo luminescence, 24 h; shares compounds with tim23-1 inh;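 active means inhibition above about 39% in either of two replicate wells at 20 µM, limit read from the data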;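 further: temperature-sensitive tim23-1 mutant grown at 25 °C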
Of the large screens only hits and unclear results are named; the others gave an inactive call (follow-up assays come after a bar, where shown).

O=C(O)c1cc(NN=C2c3ccccc3-c3ccccc32)ccc1Cl	none
Cc1ccc(Cn2ncc3c(NN)ncnc32)cc1	none
CC[C@@H]1C(c2ccccc2)=NN(c2ccc(Br)cc2)[C@H]1C(=O)N1CCOC1=O	tim23-1 inh 58 (no result: NALP3 yeast inh, SKKanGAS inh) | tim23-1 confirm inactive
CC(=O)NC(c1ccccc1)c1cc([N+](=O)[O-])c2cccnc2c1O (stereo unspecified)	none
CCCOc1ccc(-c2csc(N)n2)cc1[N+](=O)[O-]	tim23-1 inh 57 | tim23-1 confirm 57
CC(C)Nc1nc(N)c(C(=O)C23CC4CC(CC(C4)C2)C3)s1	tim23-1 inh 53 | tim23-1 confirm 56
COc1ccc(S(=O)(=O)N2CCc3ccccc3C2)cc1	tim23-1 inh 53 | tim23-1 confirm 45
Cc1ccc(/C=C(\NC(=O)c2ccc(C)cc2)c2nc(=S)[nH][nH]2)cc1	tim23-1 inh 53 | tim23-1 confirm inactive
Cc1c2ccccc2nc2ccccc12	tim23-1 inh 70 | tim23-1 confirm 63
O=C(/C=C/c1ccc2c(c1)OCO2)c1ccccn1	tim23-1 inh 56 | tim23-1 confirm 44
Cc1ccc2nc(/C(C#N)=C\c3ccc(N4CCOCC4)o3)[nH]c2c1	none
COc1ccc(-n2nc3c(N4CCC(C(=O)N5CCCCCC5)CC4)nnc(C)c3c2C)cc1	none
CCOC(=O)Nc1sc2nc(C)cc(C)c2c1-n1cccc1	tim23-1 inh 51 (no result: PfHsp90 yeast 2) | tim23-1 confirm inactive
COc1ccc(-c2nc(N)nc(C)c2Oc2ccccc2Br)c(O)c1	tim23-1 inh 50 (no result: SKKanGAS inh) | tim23-1 confirm 47
CCOC(=O)Cc1c(C)nc2c(-c3ccc(Cl)cc3)c[nH]n2c1=O	none
Brc1ccc(OCc2nnnn2-c2ccccc2)cc1	tim23-1 inh 52 | tim23-1 confirm 39
Cn1c(SCc2ccc(Br)cc2)nnc1-c1ccccn1	tim23-1 inh 52 | tim23-1 confirm inactive
Cc1ccc(NC(=O)c2ccc(Cl)c(NC(=O)c3cccs3)c2)cc1	tim23-1 inh 66 | tim23-1 confirm 66
COc1ccc(C(=O)Nc2cccc(NC(=O)c3ccc(OC)c(OC)c3)n2)cc1OC	none
COc1ccc(CCN(C)C(=O)CN2C(=O)NC3(CCCc4ccccc43)C2=O)cc1OC (stereo unspecified)	none
Cc1[nH][nH]c(=O)c1C(c1ccc(-c2ccc(Cl)c(Cl)c2)o1)c1c(C)[nH][nH]c1=O	tim23-1 inh 75 | tim23-1 confirm 46
CCCc1cc(C(=O)Cc2ccc(F)cc2)c(O)cc1O	none
O=C(c1cccs1)N1CCN(c2cc(Cl)ccc2Cl)CC1	none | tim23-1 confirm inactive
O=S(=O)(/N=S1\CC=CCN1S(=O)(=O)c1ccccc1)c1ccccc1 (stereo unspecified)	none (no result: tim10-1 inh, NALP3 yeast inh, tim23-1 inh, TIM10 inh, SKKanGAS inh)
C=CCNC(=O)c1ccc2c3n(nc2c1)-c1ccc(Cl)cc1CO3	tim23-1 inh 59 | tim23-1 confirm 50
CC[C@@H]1C(c2ccc(F)cc2)=NN(c2ccc(Br)cc2)[C@H]1C(=O)N1CCOC1=O	tim23-1 inh 58 (no result: NALP3 yeast inh, SKKanGAS inh) | tim23-1 confirm 44
O=C(O)/C=C\C(=O)Nc1ccc(Oc2ccc(Br)cc2)cc1	tim23-1 inh 53 | tim23-1 confirm inactive
CCOc1ccc(S(=O)(=O)NCc2cccnc2)c2ccccc12	none
CC(C)(C)c1ccc(C(=O)N2CCN(c3ccc(N4CCOCC4)nn3)CC2)cc1	none
CCOc1ccccc1/C=C(/NC(=O)c1ccccc1)C(=O)N(CC)CC	none
C#CCOCCOCCOCCNc1nc(N2CCN(C(=O)CCCCCCCCCCNC(=O)[C@H]([C@@H](C)CC)n3cc(CCCCN=C(N)N)nn3)CC2)nc(N2CCN(C(=O)CCCCCCCCCCNC(=O)[C@H](CCCCN)n3cc(C)nn3)CC2)n1	tim23-1 inh 58 (no result: PfHsp90 yeast 2, SKKanGAS inh) | tim23-1 confirm 41
CC(C)(C)C(=O)c1sc(Nc2ccccc2)nc1N	tim23-1 inh 53 | tim23-1 confirm 41
CCOc1ccc(NCc2cc3c(C(C)(C)C)nn(-c4ccccc4)c3[nH]c2=O)cc1	PfHsp90 yeast 2 103, tim23-1 inh 58 | tim23-1 confirm 55
Cc1ccc(O)c(NC(=S)NC(=O)Cc2ccc(Cl)cc2)c1	none
COc1cccc(NCc2cc3c(C(C)(C)C)nn(-c4ccccc4)c3[nH]c2=O)c1	tim23-1 inh 70 | tim23-1 confirm 59
COc1ccc(NC(=O)c2ccc(CN3CCN(c4ccccc4)CC3)cc2)cc1OC	none (no result: SKKanGAS inh)
C=CCOC(=O)Cn1cnc2c(sc3nc(C)cc(C)c32)c1=O	none
C=CCNc1nc2ccccc2nc1NS(=O)(=O)c1ccc(F)cc1	none
O=C(Nc1cccc(C(F)(F)F)c1)N1CCN(C(=O)Nc2cccc(C(F)(F)F)c2)CC1	none
COc1cccc(-c2c(C#N)c(N)nc3c2c(C)nn3-c2ccccc2)c1O	tim23-1 inh 51 | tim23-1 confirm inactive
O=C(Nc1ccccc1N(C(=O)c1ccco1)S(=O)(=O)c1cccs1)c1ccco1	tim23-1 inh 54 | tim23-1 confirm 38
CCc1nnc(NC(=O)CSc2nc3c(cc2C#N)CCC3)s1	tim23-1 inh 94 | tim23-1 confirm inactive
Cc1cccc(NC(=S)NNc2cccc(Cl)c2)c1	tim23-1 inh 52 | tim23-1 confirm 55
CCCn1c(=S)[nH]c2cc(C(=O)N(CCO)Cc3ccccc3)ccc2c1=O	none
CS/C(N)=N/N=C/c1c(O)ccc2ccccc12	tim23-1 inh 58 | tim23-1 confirm 70
CCNC(=S)N/N=C/c1cn(Cc2ccccc2F)c2ccccc12	none
COc1ccc(/C=C/c2cc(C(=O)O)c3ccccc3n2)cc1	none
Cc1ccc(/C=N/n2c(COc3ccccc3)n[nH]c2=S)cc1	tim23-1 inh 53 | tim23-1 confirm inactive
Cc1ccc(NC(=O)CCNC(=O)c2ccco2)cc1Cl	none
CC(=O)NCc1ccc(C(=O)CN2C(=O)NC3(CCCCC3C)C2=O)s1 (stereo unspecified)	none (no result: PfHsp90 yeast 2, SKKanGAS inh)
CC(=O)c1sc(NC(=O)c2oc3ccc(F)cc3c2C)nc1C	none (no result: SKKanGAS inh)
O=C1C2C3C=CC(C4CC34)C2C(=O)N1Cc1ccco1 (stereo unspecified)	none
CCOC(=O)CNC(=O)COc1coc(CN2CCN(Cc3ccccc3)CC2)cc1=O	none
Brc1ccc(C2=Nc3cccc4cccc(c34)N2)o1	none
Cc1cccc(NC(=S)N/N=C/c2c[nH]c3ccccc23)c1	tim23-1 inh 64 | tim23-1 confirm inactive
CCCn1c(SCC(=O)c2ccc3c(c2)NC(=O)CO3)nc2ccccc21	none
Cc1cnc(NC(=O)C(C)N2CCN(C)CC2)s1 (stereo unspecified)	none
CCOC(=O)c1sc(=NC(=O)c2ccco2)n(C)c1C	tim23-1 inh 54 (no result: SKKanGAS inh) | tim23-1 confirm 44
CCOC(=O)c1c(C)oc2c1c(C(c1cccnc1)N1CCCCC1)c(O)c1ccccc12 (stereo unspecified)	tim23-1 inh 50 (no result: PfHsp90 yeast 2) | tim23-1 confirm 45
